Sm TGR inh: blocks Schistosoma mansoni thioredoxin glutathione reductase; Q962Y6; Potency, µM (doses to about 114 µM), hits mostly inhibitors; AID 485364; actives 3% (n = 360,000); purified TGR, DTNB reduction, TNB absorbance 405 nm; also: nearly all actives have a fitted effect of over 60% in size
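TGR 20 nM + NADPH 100 uM (dispensed conc.), cpd preinc 15 min RT; start with NADPH (500 uM addition) then DTNB (15 mM addition). Kinetic TNB absorbance, 405 nm filter. Four-parameter Hill fit across titration.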
Pf growth 48h: P. falciparum growth inhibition at 48 hours (one generation); P. falciparum luciferase growth in erythrocytes, 48 h; Potency, µM (top dose mostly 28.7 µM), usual class: inhibitors; actives 5.9% (n = 310,000); AID 504832
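Erythrocytes infected with P. falciparum carrying an integrated firefly luciferase reporter (2% hematocrit, 0.1% parasitemia final) were exposed to compounds in RPMI 1640 with 0.5% Albumax at 37 C, 5% CO2. Growth inhibition was scored as reduced luminescence.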
CHX counter: affects cycloheximide protein synthesis inhibition readout, counter-screen; actives 12% (n = 300,000); max response, %; AID 2314; cell reporter, cycloheximide protein synthesis inhibition counterscreen; in the data active = max response mostly above about 13%, no sharp cut-off; inactive = mostly below about 14%; also: read at 38.3 µM for the half of the compounds with a filed dose
NS1 function inh: inhibitors of influenza NS1 protein function | AID 2326 | actives 0.4% (n = 270,000) | Potency, µM (top dose mostly 46.1 µM); calls by dose curve; also: actives are rising curves; nearly all actives have a fitted effect of over 50% in size
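Read-out: OD600 growth recovery of NS1-expressing budding yeast. Cells grown overnight at 30C in -URA glucose medium, washed, resuspended and diluted 1:100 in 2% galactose assay medium, pH 6.0. Same strain lacking NS1 served as positive control.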
Pf growth 96h: inhibits malaria parasite growth, 96 h | actives 6.9% (n = 320,000) | P. falciparum luciferase reporter growth, 96 h | AID 504834 | Potency, µM (highest dose often 28.7 µM), actives largely listed as inhibitors
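P. falciparum expressing integrated firefly luciferase, in erythrocytes at 2% hematocrit, 0.05% parasitemia, incubated with compounds 96 h at 37 C, 5% CO2. Growth inhibition read as loss of luminescence; two-generation exposure targets delayed-death apicoplast inhibitors.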
Shiga inhibitor: Shiga toxin inhibition | actives 9.2% (n = 290,000) | inhibition, % at 38.7 µM | Vero cells, Shiga toxin protein synthesis inhibition reporter; in the data active = inhibition mostly above about 28%, no sharp cut-off; inactive = mostly below about 43%
Numbers stand for hits; 0 = inactive; ? = inconclusive; - = not tested or not shown; [ ] = remark or other dose. In the library only some 21% were active in any assay of this set; here they are far more common. Unless noted, calls follow the shape of the dose curve; as a rule, active = well fitted curve in the direction sought with a large enough effect; inconclusive = small, poorly fitted or top-dose-only effect, or another doubt; inactive = no such curve, though single readings can be large; an effect the other way counts as inactive or inconclusive.

SMILES	Sm TGR inh	Pf growth 48h	CHX counter	NS1 function inh	Pf growth 96h	Shiga inhibitor
NS(=O)(=O)c1cccc(NC(=O)CCCC2CCCCC2)c1	0	0	0	0	0	59.7
CCOc1ccc(C(=O)Nc2ccc(Cl)cn2)cc1Cl	0	0	38	0	?	106
O=C(Cc1ccc(Cl)cc1)N1CCOCC1	0	0	0	0	14.7µM	0
CSc1ccc(/C=N/n2c(C)cc(C)cc2=O)cc1	?	0	27	0	0	112
CC(OC(=O)CCCc1nc2ccccc2s1)C(N)=O (configuration not stated)	0	0	0	0	-	0
COc1cccc(-c2ccc(NC(=O)C3CCCN(CCCn4cccn4)C3)cc2)c1 (configuration not stated)	0	0	0	0	0	0
CN(C)c1ccc(/C=N/NC(=O)c2nonc2N)cc1[N+](=O)[O-]	0	0	41	0	0	133
CCCOc1ccc(C(=O)NNC(=S)NC(C)=O)cc1	0	?	0	0	0.33µM	0
CC1CCN(S(=O)(=O)c2ccc(NC(=O)c3ccco3)cc2)CC1	0	3.7µM	0	0	0	0
COc1ccc(C2c3ccc(O)cc3Oc3ncn(CCN4CCOCC4)c(=N)c32)cc1 (configuration not stated)	0	?	0	0	0	0
O=C(c1ccccc1)N(Cc1ccccc1)c1ccccn1	0	0	0	0	0	0
Cc1ccc(OCC(=O)N/N=C/C=C/c2ccco2)c(Br)c1	28.2µM	0	0	0	0	0
COC(=O)C1=C(C(=O)OC)[C@@H]2N(C)c3ccc(OC)cc3[C@@]23C[C@@H](C(=O)OC)N(S(=O)(=O)c2ccc([N+](=O)[O-])cc2)C3=N1	0	7.38µM	0	0	13.1µM	0
COc1ccc(N(C(=O)Cn2nnc3ccccc32)C2(C(=O)NC3CCCC3)CCCCC2)cc1	0	13.1µM	0	0	13.1µM	0
COc1ccc(CCNC(=O)c2ccc3c(Cl)c4c(nc3c2)CCCC4)c(OC)c1	0	-	-	-	-	-
O=C(COC(=O)CNC(=O)c1ccc(Cl)cc1Cl)NCC1CCCO1 (configuration not stated)	0	0	-	-	0	-
CCCCc1nc(SCc2ccc([N+](=O)[O-])cc2)n[nH]1	-	0	0	0	0	0
Cc1cccc(C(=O)N2CCCCC2CCN2CCCCC2)c1 (configuration not stated)	0	-	-	-	-	-
CC(=O)c1sc(NC(=O)CCOc2ccccc2)nc1C	0	0	33.9	0	0	77.0
CC1(C)CC(=O)C(C=Nc2cccnc2/N=C/C2=C(O)CC(C)(C)CC2=O)=C(O)C1	22.4µM	0	0	0	0	0
Cc1ccc(NC(=O)c2oc3ccccc3c2NC(=O)c2ccc3c(c2)OCO3)cc1	0	?	12	0	0	33
Cc1ccc(-n2ncc3c(NC4CCCC4)ncnc32)cc1	0	-	-	-	-	-
COc1ccc(NC(=O)NCc2ccccn2)cc1	0	0	0	0	0	0
CC1(C)Cc2c(cnn2-c2ccc(F)cc2)C(NC(=O)C2=NNC(=O)CC2)C1 (configuration not stated)	0	0	29	0	0	39
Cc1cc2oc(=O)cc(CSc3nc(N)cc(N)n3)c2cc1C	0	-	0	0	0	0
SMILES	Sm TGR inh	Pf growth 48h	CHX counter	NS1 function inh	Pf growth 96h	Shiga inhibitor
Cc1ccnc(NC(=O)Cc2c(F)cccc2Cl)c1	0	0	0	0	0	0
O=C(CCc1ccc(O)c(O)c1)N/N=C/c1cc2c(cc1[N+](=O)[O-])OCO2	16µM	?	0	0	0	0
O=C(CC(c1ccccc1)c1cc(Br)ccc1O)N1CCCCC1 (configuration not stated)	0	13.1µM	0	0	?	0
Cc1ccc2c(c1)C1CN(C)CCC1N2C(=O)COc1ccccc1F (configuration not stated)	0	?	0	0	12µM	0
CC(=O)N1[C@H](Cc2ccccc2)C=C[C@]1(C)C(=O)NCc1ccc(C)o1	8.9µM	0	0	0	?	0
Cc1nc2ccccc2c2oc(C(=O)N3CCc4ccccc43)cc12	0	0	0	0	?	0
Cc1cc2c(s1)c1cnn(Cc3ccccc3Cl)c(=O)c1n2C	-	-	0	-	-	0
O=C(COc1ccc(Cl)cc1Cl)NCc1ccco1	0	0	28.7	0	?	125.5
COc1ccc(OCc2cc(C(=O)N3CCN(CC4CC4)CC3)no2)c(Cl)c1	0	0	52	0	?	55
CCOC(=O)c1c(C)n(C)c2ccc(OC(=O)c3ccc(N4C(=O)CCC4=O)cc3)cc12	0	0	0	0	?	0
COC(CSc1ncnc2c1oc1nc3c(cc12)COC(C)(C)C3)OC	28.2µM	0	0	0	?	0
C#CCNC(=O)C1=C[C@@H](c2ccc(Br)cc2)[C@H](CCCO)[C@@H](OCC)O1	0	0	0	0	0	0
CN1CCN(S(=O)(=O)c2cccc(C(=O)NC3CCCC3)c2)CC1	0	0	-	-	0	-
COc1cccc(NC(=O)c2cc([N+](=O)[O-])ccc2NC(=O)CNCC2CCCO2)c1 (configuration not stated)	0	?	0	-	0	0
O=C(C[n+]1cc(-c2ccccc2)n2c1CCCCC2)c1ccc(Cl)cc1	0	1.47µM	0	0	0.657µM	0
CSCCC(NC(=O)c1ccccc1Cl)C(=O)Nc1cccc(S(=O)(=O)N2CCCC2)c1 (configuration not stated)	0	12µM	-	-	?	-
COc1ccccc1C(C#N)N1N=C(C)CC1c1ccccc1 (configuration not stated)	0	0	0	0	0	0
CC(=O)n1nc(-c2ccc(C)cc2)nc1NCc1ccco1	0	0	63.1	-	?	100.6
CC(=O)NC(Cc1cc(C)ccc1C)C(=O)N1CCN(C(=O)Nc2ccc(C(C)=O)cc2)CC1 (configuration not stated)	0	0	16.6	?	-	0
CNc1nc(SC)n(C)c(=O)c1N=O	0	0	0	0	?	0
Cc1ccc(C(=O)CSc2nnc(-c3ccco3)o2)o1	0	0	40	0	-	56
CCn1cc([N+](=O)[O-])c(C(=O)N2CCN(C(=O)c3ccco3)CC2)n1	0	0	0	0	0	0
CCn1c(SCC(=O)NC2CCCC2)nnc1-c1ccccn1	0	0	0	0	0	0
CC1(C)CC(=O)/C(=N/Nc2ccc(Cl)cc2)CO1	0	0	32	0	0	93
Cc1ccc(CS(=O)Cc2ccc(C(=O)NC3CCCCC3)o2)cc1 (configuration not stated)	0	?	0	0	?	0
C=C(C)CNC(=S)Nc1cccc(N)n1	2.8µM	0	0	0	0	0
COc1ccc(C(=O)c2c(C)oc3ccc(O)cc23)cc1	0	0	29	0	0	32
CC(C)c1cc(C(=O)Nc2cccnc2)no1	0	0	37	0	-	48
CCCCN(C)C(=O)C1CCC(CNS(=O)(=O)c2ccc3c(c2)CC(C)N3C(=O)C2CC2)CC1 (configuration not stated)	0	0	0	0	?	0
CCn1c(SCc2ccc(F)cc2)nnc1-c1nn(-c2ccccc2)ccc1=O	0	?	0	0	5.22µM	0
